Results reported in PubChem BioAssay (NCI).
About 83,000 compounds went through this panel and 20% of them were active in at least one assay; those are over-represented in the sample as a whole.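 Single-dose data. Exposure time 48 hours. Values below 10 considered active.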 The source made the active and inactive calls.

Legend:
Assay in all cases: NCI-60 one-dose screen, 48 h (100 = growth as untreated, 0 = no growth, -100 = all killed)
Details in all cases: 10 µM unless noted
MOLT-4 leukemia = test system: MOLT-4 leukemia
SR leukemia = test system: SR leukemia
RPMI-8226 leukemia = test system: RPMI-8226 leukemia
OVCAR-8 ovarian = test system: OVCAR-8 ovarian
OVCAR-5 ovarian = test system: OVCAR-5 ovarian
OVCAR-4 ovarian = test system: OVCAR-4 ovarian
SK-OV-3 ovarian = test system: SK-OV-3 ovarian
IGROV1 ovarian = test system: IGROV1 ovarian
OVCAR-3 ovarian = test system: OVCAR-3 ovarian
HS 578T breast = test system: HS 578T breast

Measured: growth

Cn1cccc1C1CC(=O)N(CCC[Se]C#N)C1=O (stereo not given)
inactive: SR leukemia 21.2% | RPMI-8226 leukemia 64.4% | OVCAR-5 ovarian 20.4% | OVCAR-4 ovarian 31.2%
active: MOLT-4 leukemia 3.58% | OVCAR-8 ovarian -51.5% | SK-OV-3 ovarian -15.7% | IGROV1 ovarian -44.1% | OVCAR-3 ovarian -45.5% | HS 578T breast -8.66%

Clc1cccc(N2COOC3(OOC2)C2CC4CC(C2)CC3C4)c1
active: IGROV1 ovarian -54.4%
inactive: MOLT-4 leukemia 77.8% | SR leukemia 37.7% | RPMI-8226 leukemia 53.8% | OVCAR-8 ovarian 58.1% | OVCAR-5 ovarian 84.3% | OVCAR-4 ovarian 95.3% | SK-OV-3 ovarian 98.1% | OVCAR-3 ovarian 19.2% | HS 578T breast 88.6%

Cc1cccc(N2CCN(C(C)C#N)CC2)c1 (stereo not given)
inactive: MOLT-4 leukemia 106% | SR leukemia 98.2% | RPMI-8226 leukemia 104% | OVCAR-8 ovarian 106% | OVCAR-5 ovarian 103% | OVCAR-4 ovarian 114% | SK-OV-3 ovarian 102% | IGROV1 ovarian 108% | OVCAR-3 ovarian 109% | HS 578T breast 96.3%

Cc1cc(N(CCCl)CCCl)ccc1C=Nc1ccccc1-c1ccccc1
inactive: MOLT-4 leukemia 41.9% | SR leukemia 30.6% | RPMI-8226 leukemia 86.7% | OVCAR-8 ovarian 74% | OVCAR-5 ovarian 43.1% | OVCAR-4 ovarian 99.5% | SK-OV-3 ovarian 98.6% | IGROV1 ovarian 47.8% | OVCAR-3 ovarian 88.3% | HS 578T breast 104%

CCNc1nc(Cl)nc(NCC)n1
inactive: MOLT-4 leukemia 69.8% | SR leukemia 75.8% | RPMI-8226 leukemia 94.3% | OVCAR-8 ovarian 58.9% | OVCAR-5 ovarian 104% | OVCAR-4 ovarian 95.6% | SK-OV-3 ovarian 109% | IGROV1 ovarian 29.4% | OVCAR-3 ovarian 108% | HS 578T breast 96.8%

COC(=O)[C@@H](C)C[C@H](Cc1ccc(F)cc1)NC(=O)c1csc([C@@H](C[C@H](C(C)C)N(C)C(=O)[C@@H](NC(=O)[C@H]2CCCCN2C)C(C)C)OC(C)=O)n1
inactive: MOLT-4 leukemia 18.3% | SR leukemia 14.9% | RPMI-8226 leukemia 17.4% | OVCAR-8 ovarian 30% | OVCAR-5 ovarian 53.7% | OVCAR-4 ovarian 49.2% | SK-OV-3 ovarian 21.4% | IGROV1 ovarian 25.3% | HS 578T breast 34%
active: OVCAR-3 ovarian -27.4%

CNC(=O)Oc1ccc2c(c1)OCO2
inactive: MOLT-4 leukemia 94.3% | SR leukemia 91.4% | RPMI-8226 leukemia 115% | OVCAR-8 ovarian 101% | OVCAR-5 ovarian 106% | OVCAR-4 ovarian 116% | SK-OV-3 ovarian 116% | IGROV1 ovarian 104% | OVCAR-3 ovarian 119% | HS 578T breast 109%

CC(=O)[O][Hg][O]C(C)=O
inactive: MOLT-4 leukemia 84.8% | SR leukemia 11.9% | RPMI-8226 leukemia 90.1% | OVCAR-8 ovarian 98.7% | OVCAR-5 ovarian 115% | OVCAR-4 ovarian 94.3% | SK-OV-3 ovarian 97.8% | IGROV1 ovarian 53.2% | OVCAR-3 ovarian 34.5% | HS 578T breast 106%

C[C@]12CC[C@H]3[C@@H](C[C@@H]4SC(Nc5ccccc5)=N[C@@]45CC(O)CC[C@]35C)[C@@H]1CCC2O (stereo not given in full)
active: MOLT-4 leukemia 6.79% | SR leukemia 8.06% | RPMI-8226 leukemia -32.3% | OVCAR-8 ovarian -8.95% | OVCAR-3 ovarian -31.6% | HS 578T breast 3.65%
inactive: OVCAR-5 ovarian 92.2% | OVCAR-4 ovarian 64.1% | SK-OV-3 ovarian 89.6% | IGROV1 ovarian 11.2%

CCCCCCCC[n+]1ccc2ccccc2c1
inactive: MOLT-4 leukemia 58% | SR leukemia 47.8% | RPMI-8226 leukemia 13.8% | OVCAR-8 ovarian 55.7% | OVCAR-5 ovarian 88.5% | OVCAR-4 ovarian 46.4% | SK-OV-3 ovarian 62.9% | IGROV1 ovarian 64.1% | OVCAR-3 ovarian 50.2% | HS 578T breast 76.1%

CO[C@H]1CC[C@@]2(C)C(=CC[C@@H]3[C@@H]2CC[C@]2(C)C(=O)C(=O)C[C@@H]32)C1
inactive: MOLT-4 leukemia 115% | SR leukemia 107% | RPMI-8226 leukemia 88.9% | OVCAR-8 ovarian 93.3% | OVCAR-5 ovarian 103% | OVCAR-4 ovarian 113% | SK-OV-3 ovarian 103% | IGROV1 ovarian 120% | OVCAR-3 ovarian 105% | HS 578T breast 92.6%

COC(=O)[C@@H](NC(=O)c1cn(CCC2CCCCC2)c2ccccc12)C(C)(C)C
inactive: MOLT-4 leukemia 64.3% | SR leukemia 61.3% | RPMI-8226 leukemia 64.9% | OVCAR-8 ovarian 77.7% | OVCAR-5 ovarian 82% | OVCAR-4 ovarian 68.7% | SK-OV-3 ovarian 79.2% | IGROV1 ovarian 62.3% | OVCAR-3 ovarian 77.4% | HS 578T breast 83.9%

CCCCNC(c1ccc(Cl)cc1)C(O)c1ccc(Cl)cc1 (stereo not given)
active: MOLT-4 leukemia 9.52% | SR leukemia -34.2% | RPMI-8226 leukemia -15.1%
inactive: OVCAR-8 ovarian 49% | OVCAR-5 ovarian 56% | OVCAR-4 ovarian 65.9% | SK-OV-3 ovarian 79.6% | IGROV1 ovarian 27% | OVCAR-3 ovarian 55.6% | HS 578T breast 64.2%

C/C(Cc1ccc(Cl)cc1)=C(\c1ccc(OCCN2CCOCC2)cc1)c1ccc(OC(=O)Cc2ccccc2)cc1
inactive: MOLT-4 leukemia 94.8% | SR leukemia 87.1% | RPMI-8226 leukemia 84% | OVCAR-8 ovarian 92% | OVCAR-5 ovarian 91.1% | OVCAR-4 ovarian 101% | SK-OV-3 ovarian 109% | IGROV1 ovarian 86.4% | OVCAR-3 ovarian 101% | HS 578T breast 99.1%

Nc1ccc(OCCNS(=O)(=O)c2cccc(S(=O)(=O)F)c2)c(Cl)c1
inactive: MOLT-4 leukemia 76.2% | SR leukemia 93.3% | RPMI-8226 leukemia 80.4% | OVCAR-8 ovarian 115% | OVCAR-5 ovarian 102% | OVCAR-4 ovarian 64.1% | SK-OV-3 ovarian 87.1% | IGROV1 ovarian 97.3% | OVCAR-3 ovarian 110% | HS 578T breast 93.6%

C=CC1=C[C@@H]2[C@@H]3O[C@]4(CC[C@H](O4)[C@@H](C)C[C@@H](O)C3=O)C[C@H](O)C3=NCC[C@@]32CC1
active: MOLT-4 leukemia 0.671% | SR leukemia 2.4% | RPMI-8226 leukemia -15.9% | OVCAR-8 ovarian -12.3% | OVCAR-5 ovarian -24% | OVCAR-4 ovarian -38.8% | SK-OV-3 ovarian -4.99% | IGROV1 ovarian -28.4% | OVCAR-3 ovarian -30.7% | HS 578T breast -29.6%

O=NN1CCCc2cccc(O)c21
inactive: MOLT-4 leukemia 51.8% | RPMI-8226 leukemia 44.5% | OVCAR-8 ovarian 24% | OVCAR-5 ovarian 115% | OVCAR-4 ovarian 63.7% | SK-OV-3 ovarian 38.8% | IGROV1 ovarian 44.4% | OVCAR-3 ovarian 49.6% | HS 578T breast 46.3%
active: SR leukemia 1.91%

COC(=O)[C@@H](C)C[C@H](Cc1ccccc1)NC(=O)c1csc([C@@H](C[C@H](C(C)C)N(C)C(=O)[C@H](C)NC(=O)[C@H]2CCCN2C)OC(C)=O)n1
inactive: MOLT-4 leukemia 42.6% | SR leukemia 14.1% | OVCAR-8 ovarian 58.3% | OVCAR-5 ovarian 110% | OVCAR-4 ovarian 88.9% | SK-OV-3 ovarian 73.2% | IGROV1 ovarian 58.1% | OVCAR-3 ovarian 17.9% | HS 578T breast 17.6%
active: RPMI-8226 leukemia 9.55%

COC(=O)[C@@H](C)C[C@H](Cc1ccccc1)NC(=O)c1nc([C@@H](C[C@H](C(C)C)N(C)C(=O)[C@@H](NC(=O)[C@H]2CCCCN2C)C(C)C)OC(C)=O)sc1C(C)C
active: MOLT-4 leukemia 5.59% | SR leukemia 3.18% | OVCAR-8 ovarian 2.95% | OVCAR-3 ovarian -22.9% | HS 578T breast 4.24%
inactive: RPMI-8226 leukemia 20.5% | OVCAR-5 ovarian 27.1% | OVCAR-4 ovarian 41.6% | SK-OV-3 ovarian 26.8% | IGROV1 ovarian 19.8%

COc1ccc(C(=O)c2cc(OC)c(OC)c(OC)c2)cc1OC(C)=O
inactive: MOLT-4 leukemia 13.9% | SR leukemia 11.9% | RPMI-8226 leukemia 20.4% | OVCAR-8 ovarian 15.6% | OVCAR-5 ovarian 57.9% | OVCAR-4 ovarian 57.7% | SK-OV-3 ovarian 24.2% | IGROV1 ovarian 25.6% | HS 578T breast 44.3%
active: OVCAR-3 ovarian 5.13%

O=C1CN=C(c2ccc(Cl)cc2)c2sccc2N1
inactive: MOLT-4 leukemia 95.6% | SR leukemia 87.1% | RPMI-8226 leukemia 97.7% | OVCAR-8 ovarian 101% | OVCAR-5 ovarian 104% | OVCAR-4 ovarian 102% | SK-OV-3 ovarian 113% | IGROV1 ovarian 108% | OVCAR-3 ovarian 109% | HS 578T breast 99.6%

c1cnc2[nH]cc(-c3csc(-c4cn(CCCCN5CCCCC5)c5ccccc45)n3)c2c1
inactive: MOLT-4 leukemia 56.4% | RPMI-8226 leukemia 52.5% | OVCAR-8 ovarian 87.3% | OVCAR-5 ovarian 96.3% | OVCAR-4 ovarian 83.8% | SK-OV-3 ovarian 109% | IGROV1 ovarian 44.9% | OVCAR-3 ovarian 90.5% | HS 578T breast 84.3%
active: SR leukemia -23.5%

COC(=O)[C@@H](C)C[C@H](Cc1ccccc1)NC(=O)c1csc([C@@H](C[C@H](C(C)C)N(C)C(=O)[C@@H](NC(=O)[C@H]2CCCN2C)C2CC2)OC(C)=O)n1
active: OVCAR-3 ovarian -34.5% | HS 578T breast 3.36%
inactive: MOLT-4 leukemia 12.3% | SR leukemia 11.2% | RPMI-8226 leukemia 13.9% | OVCAR-8 ovarian 33.4% | OVCAR-5 ovarian 46.8% | OVCAR-4 ovarian 51.6% | SK-OV-3 ovarian 25.7% | IGROV1 ovarian 27.1%

Cc1ccc(N2COOC3(OOC2)C2CC4CC(C2)CC3C4)cc1
inactive: MOLT-4 leukemia 79.3% | SR leukemia 46.4% | RPMI-8226 leukemia 102% | OVCAR-8 ovarian 99% | OVCAR-5 ovarian 101% | OVCAR-4 ovarian 101% | SK-OV-3 ovarian 101% | IGROV1 ovarian 45.2% | OVCAR-3 ovarian 102% | HS 578T breast 109%

O=C(Nc1ccc([N+](=O)[O-])cc1)C(Cl)(Cl)Cl
inactive: MOLT-4 leukemia 107% | SR leukemia 94.1% | RPMI-8226 leukemia 106% | OVCAR-8 ovarian 100% | OVCAR-5 ovarian 95.6% | OVCAR-4 ovarian 103% | SK-OV-3 ovarian 115% | IGROV1 ovarian 93.5% | OVCAR-3 ovarian 117% | HS 578T breast 99.8%

COP(=S)(N1CC1)N1CC1
inactive: MOLT-4 leukemia 101% | SR leukemia 89.9% | RPMI-8226 leukemia 104% | OVCAR-8 ovarian 135% | OVCAR-5 ovarian 95.9% | OVCAR-4 ovarian 111% | SK-OV-3 ovarian 110% | IGROV1 ovarian 106% | OVCAR-3 ovarian 113% | HS 578T breast 121%
